Assay [1] in a line: NCI Yeast Anticancer Drug Screen. Data for the rad50 strain (AID 155).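 Note: 0% = growth of vehicle-only cultures of the same strain.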 Particulars: S. cerevisiae rad50 strain growth inhibition; at 50.0 µM; active compounds read high. In short, it runs like this:
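Growth of the mutant yeast was measured after compound exposure and referenced to vehicle-treated cultures.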

Assay [2] is described as follows: NCI Yeast Anticancer Drug Screen. Data for the mec2-1 strain (AID 157). Particulars: S. cerevisiae mec2-1 strain, at 50.0 µM, active compounds read high. In short, it runs like this:
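Growth inhibition is read against vehicle-treated controls after compound exposure of the mec2-1 yeast strain, which is defective in DNA damage repair or cell cycle control.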

A short description of assay [3]: NCI Yeast Anticancer Drug Screen. Data for the sgs1 mgt1 strain (AID 161).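 Note: 0% = growth of cultures given vehicle only.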 Particulars: S. cerevisiae sgs1 mgt1 strain, at 50.0 µM, active compounds read high. The essentials: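 Percent growth inhibition was derived by comparing compound-exposed mutant yeast with vehicle-exposed cultures. The strain carries alterations in DNA damage repair.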
Assay [4] is described as follows: NCI Yeast Anticancer Drug Screen. Data for the cln2 rad14 strain (AID 165).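 Note: 0% = growth equal to vehicle treated cultures.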 Particulars: S. cerevisiae cln2 rad14 strain, at 50.0 µM, active compounds read high. In short, it runs like this:
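Growth inhibition, relative to vehicle-treated controls, is the read-out. The test organism is a yeast strain with defined genetic alterations, cln2 rad14.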

The nature of assay [5]: NCI Yeast Anticancer Drug Screen. Data for the bub3 strain (AID 167). To be noted: S. cerevisiae bub3 mutant strain, at 50.0 µM, active compounds read high. In short, it runs like this:
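Whole-cell yeast assay. The mutant strain was incubated with compounds, and growth inhibition was determined by comparison with vehicle-treated cells.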

Assay [6] can be described thus: NCI Yeast Anticancer Drug Screen. Data for the mlh1 rad18 strain (AID 175). Particulars: S. cerevisiae mlh1 rad18 strain growth inhibition; at 50.0 µM; active compounds read high. The essentials: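 Cells of a genetically altered yeast strain, deficient in DNA damage repair, were treated with compound. Their growth was then compared with that of vehicle-treated cultures to give inhibition.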

Compounds without any hit were thinned out: in the full panel of roughly 79,000, 15% have a hit. Values without a mark were called inactive. Calls of active or inactive are those of the source. Cut-off read from the data, not from the text of the source: active = growth inhibition above about 70%; inactive = the rest.

As to `CCOC(=O)c1cc(-c2ccccc2)nc2nc(N)ccc12`, the growth inhibition is 15.2% in assay [1]; -3.15% in assay [2]; 5.65% in assay [3]; 9.05% in assay [4]; 13.2% in assay [5]; 15.2% in assay [6].

Take `COc1nc(OC)c2[nH]cnc2n1`: the growth inhibition is 17.6% in assay [1]; 15.3% in assay [2]; 13.1% in assay [3]; -38.7% in assay [4]; -1.35% in assay [5]; 14.7% in assay [6].

As to `Cn1c(=O)oc2cc([N+](=O)[O-])c(Cl)cc21`, the growth inhibition was -2.9% in assay [1]; 4.25% in assay [2]; -0.85% in assay [3]; -1.35% in assay [4]; -6.6% in assay [5]; 6.75% in assay [6].

On to `COC(=O)CCNc1c(OC)ccc2ccccc12`, for which the growth inhibition in assay [1] was 22.1%; in assay [2] it was 3.85%; in assay [3], 11.8%; in assay [4], 17.9%; in assay [5], 28.4%; in assay [6] it was -5%.

In the case of `CN(C)C1CS(=O)(=O)C1c1ccccc1` (stereo unspecified), the growth inhibition is 19.6% in assay [1]; 9% in assay [2]; 7.1% in assay [3]; -19.5% in assay [4]; 8.3% in assay [5]; 1.45% in assay [6].

For the compound `Fc1ccccc1C(Nc1nc2ccccc2s1)Nc1nc2ccccc2s1`, the growth inhibition was 13.4% in assay [1]; 6.05% in assay [2]; -7.3% in assay [3]; -0.3% in assay [4]; -3.15% in assay [5]; 1.35% in assay [6].

With `CN(C)Cc1c(CC(O)(c2ccccc2)c2ccccc2)ccc2ccccc12`, the growth inhibition was 10.8% in assay [1]; -4.75% in assay [2]; -12.2% in assay [3]; -0.55% in assay [4]; -1.2% in assay [5]; 5.6% in assay [6].

On to `Cc1ccc(C)c(C(=O)c2ccccc2)c1C(=O)O`, for which the growth inhibition in assay [1] was -24.6%; in assay [2], 7.8%; in assay [3] it was 12.8%; in assay [4], -29.9%; in assay [5], 7.7%; in assay [6], -4.15%.

For `ClCc1nn(-c2ccccc2)c(CCl)c1CCl`, the growth inhibition in assay [1] is 46.6%; in assay [2] it was 14.3%; in assay [3] it was 18.4%; in assay [4], -1.45%; in assay [5], 8.25%; in assay [6] it was -4.55%.

Turning to `CCN(CC)CCCC(C)Nc1c2ccccc2nc2cc(Cl)cc(Cl)c12` (stereo unspecified), the growth inhibition is 17.6% in assay [1]; 4.15% in assay [2]; 3.1% in assay [3]; 10.9% in assay [4]; 9.6% in assay [5]; 26.8% in assay [6].

As for `C=CCNC(=S)N(Cc1ccccc1)Cc1ccccc1`, the growth inhibition in assay [1] was 86.2% (active); in assay [2], 80% (active); in assay [3], 91.9% (active); in assay [4] it was 82.9% (active); in assay [5] it was 88.7% (active); in assay [6] it was 86.5% (active).

As to `CCC1(CC)C(=O)N(C(=O)c2cc(OC)c(OC)c(OC)c2)N(C(=O)c2cc(OC)c(OC)c(OC)c2)C1=O`, the growth inhibition in assay [1] was 13.2%; in assay [2], -0.1%; in assay [3] it was -2.2%; in assay [4], -11%; in assay [5] it was 6.75%; in assay [6], 14.8%.

As to `CC(C)N(CC(=O)NC(=O)c1ccccc1)Cc1ccccc1`, the growth inhibition in assay [1] was 3.5%; in assay [2], -8.4%; in assay [3], -1.95%; in assay [4], -30.1%; in assay [5], -1.5%; in assay [6], -11.7%.

As for `C[C@@H](Oc1ccc(Oc2cnc3ccc(Cl)cc3n2)cc1)C(=O)O`, the growth inhibition in assay [1] was 15.8%; in assay [2], 5.4%; in assay [3], 4.2%; in assay [4] it was 37.8%; in assay [5], 15.2%; in assay [6], 3.95%.

Regarding `COc1cccc(NCNC2Nc3ccccc3N2)c1`, the growth inhibition in assay [1] is 25.1%; in assay [2] it was 10.1%; in assay [3], -0.75%; in assay [4] it was -23.4%; in assay [5] it was 18.4%; in assay [6] it was 19.8%.

`C[N+](C)(CCCN1C(=O)c2cccc3c(Br)ccc(c23)C1=O)Cc1ccc(Cl)c(Cl)c1`: the growth inhibition was 97.8% (active) in assay [1]; 98% (active) in assay [2]; 98.3% (active) in assay [3]; 95.8% (active) in assay [4]; 95.7% (active) in assay [5]; 98% (active) in assay [6].

As for `CCCC1=NC(C(F)(F)F)(C(F)(F)F)N=C(N2CCOCC2)O1`, the growth inhibition in assay [1] is 0.95%; in assay [2], 7.25%; in assay [3], -2.3%; in assay [4], 4.55%; in assay [5], 27.1%; in assay [6] it was 1.45%.

Turning to `NNc1ccc(C(=O)O)cc1`, the growth inhibition in assay [1] is -3.6%; in assay [2] it was 12.1%; in assay [3], -2.1%; in assay [4], 11%; in assay [5], -2.35%; in assay [6], -4.9%.

For the compound `CN(C)C(=S)SCCC(=O)O`, the growth inhibition in assay [1] was 3.05%; in assay [2] it was -4.3%; in assay [3] it was 6.05%; in assay [4], 8.5%; in assay [5], -2.65%; in assay [6], -8.2%.

Take `O=C(O)C12C3CCC(CC3)C1(C(=O)O)C1CCC2C1` (stereo unspecified): the growth inhibition in assay [1] is -57.6%; in assay [2], -12.4%; in assay [3], -12.1%; in assay [4], -24.1%; in assay [5] it was 5.05%; in assay [6], -1.2%.

As for `CC1=C(C(=O)Nc2ccccc2C)C(c2ccco2)C(C(=O)Nc2ccccc2C)=C(C)N1C`, the growth inhibition is -7.45% in assay [1]; -6.6% in assay [2]; -38.1% in assay [3]; -15.5% in assay [4]; -9.6% in assay [5]; -8.8% in assay [6].

These data come from PubChem BioAssay (NCI).
